{"source": "the supplement of paper PMC12636033", "note": "± gives the standard deviation of the averaged measurements. In all, about 33,000 sequences were measured (“E-score (rank enrichment, -0.5 to 0.5)”: median about -0.0043, highest 2% from about 0.24 on). Shown is part of a subset that was picked to be rich in the highest values.", "data": [{"system": "2Sp-muMax20 (muMax20 with two 2,6-bis(methyl)pyridine Cys staples)", "assay": "PBM 8-mer E-score (E-score (rank enrichment, -0.5 to 0.5)); higher = stronger preferential binding", "description": "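Protein binding microarray (universal PBM chip covering all 10-mers in fixed probe flanks) with chemically synthesized human Max(13-93) bHLH-LZ analogs (not full-length Max) bearing noncanonical residues (hArg, Tha, Aib, Nle at 65) and aromatic Cys staples. Read-out per 8-mer (and its reverse complement): E-score (rank-based enrichment, -0.5 to 0.5) and Z-score of median probe intensity.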", "values": [{"sequence": "CCTCCCCA", "PBM 8-mer E-score": "0.31 ± 0.028"}, {"sequence": "CGCCTCCC", "PBM 8-mer E-score": "0.00831 ± 0.026"}, {"sequence": "GCATTATA", "PBM 8-mer E-score": "0.186 ± 0.059"}, {"sequence": "AATATGGT", "PBM 8-mer E-score": "0.0878 ± 0.052"}, {"sequence": "AGCCTTTG", "PBM 8-mer E-score": "-0.0519 ± 0.04"}, {"sequence": "CCGTGGAC", "PBM 8-mer E-score": "-0.2957 ± 0.0024"}, {"sequence": "ATATAGTC", "PBM 8-mer E-score": "0.238 ± 0.069"}, {"sequence": "ACCGCCCG", "PBM 8-mer E-score": "-0.242 ± 0.065"}, {"sequence": "AGTAATAT", "PBM 8-mer E-score": "0.25 ± 0.05"}, {"sequence": "TAATGTGA", "PBM 8-mer E-score": "0.266 ± 0.01"}, {"sequence": "ATGGGGTA", "PBM 8-mer E-score": "0.239 ± 0.05"}, {"sequence": "AATTATCA", "PBM 8-mer E-score": "0.198 ± 0.045"}, {"sequence": "CTATTAAA", "PBM 8-mer E-score": "0.141 ± 0.053"}, {"sequence": "CCGCACCG", "PBM 8-mer E-score": "-0.232 ± 0.037"}, {"sequence": "CTTAATGC", "PBM 8-mer E-score": "0.25 ± 0.014"}, {"sequence": "ACATGTTG", "PBM 8-mer E-score": "0.268 ± 0.089"}, {"sequence": "TCTATACA", "PBM 8-mer E-score": "0.111 ± 0.0021"}, {"sequence": "GGAGGGGA", "PBM 8-mer E-score": "0.244 ± 0.028"}, {"sequence": "AGTAGAAA", "PBM 8-mer E-score": "0.142 ± 0.006"}, {"sequence": "CGCAACCA", "PBM 8-mer E-score": "0.0737 ± 0.021"}, {"sequence": "CTAAGTTA", "PBM 8-mer E-score": "0.0843 ± 0.017"}, {"sequence": "CCAGAAAA", "PBM 8-mer E-score": "-0.0128 ± 0.11"}, {"sequence": "ACCGCATG", "PBM 8-mer E-score": "0.132 ± 0.074"}, {"sequence": "CATGCGTA", "PBM 8-mer E-score": "0.291 ± 0.02"}, {"sequence": "GAATAATA", "PBM 8-mer E-score": "0.0134 ± 0.025"}, {"sequence": "GGAGGTGA", "PBM 8-mer E-score": "-0.109 ± 0.038"}, {"sequence": "TGACCCCA", "PBM 8-mer E-score": "0.108 ± 0.02"}, {"sequence": "ATGTGGCG", "PBM 8-mer E-score": "0.0809 ± 0.017"}, {"sequence": "ACGGAGTC", "PBM 8-mer E-score": "-0.0911 ± 0.056"}, {"sequence": "CCGGGCTA", "PBM 8-mer E-score": "-0.277 ± 0.0046"}, {"sequence": "ACCATGCA", "PBM 8-mer E-score": "0.187 ± 0.0036"}, {"sequence": "TGCTTACA", "PBM 8-mer E-score": "0.114 ± 0.016"}, {"sequence": "ATTGAGGC", "PBM 8-mer E-score": "0.167 ± 0.021"}, {"sequence": "AAAATAGA", "PBM 8-mer E-score": "0.242 ± 0.0042"}, {"sequence": "CAGTTCGC", "PBM 8-mer E-score": "-0.0265 ± 0.073"}, {"sequence": "ACCATGTG", "PBM 8-mer E-score": "0.262 ± 0.03"}, {"sequence": "ACATACGA", "PBM 8-mer E-score": "0.237 ± 0.049"}, {"sequence": "CACATGTA", "PBM 8-mer E-score": "0.312 ± 0.02"}, {"sequence": "ATCCCCAG", "PBM 8-mer E-score": "0.0388 ± 0.058"}, {"sequence": "CAGAGATC", "PBM 8-mer E-score": "-0.137 ± 0.014"}, {"sequence": "AGGCACTC", "PBM 8-mer E-score": "-0.155 ± 0.0063"}, {"sequence": "AAGATATC", "PBM 8-mer E-score": "0.211 ± 0.14"}, {"sequence": "TGCGCACA", "PBM 8-mer E-score": "0.124 ± 0.025"}, {"sequence": "GATACCTA", "PBM 8-mer E-score": "0.155 ± 0.013"}, {"sequence": "ACACCGCT", "PBM 8-mer E-score": "-0.116 ± 0.068"}, {"sequence": "GATGTATA", "PBM 8-mer E-score": "0.107 ± 0.023"}, {"sequence": "ACACAATG", "PBM 8-mer E-score": "0.122 ± 0.025"}, {"sequence": "CTAATTAA", "PBM 8-mer E-score": "0.0684 ± 0.14"}, {"sequence": "GCCCCCCC", "PBM 8-mer E-score": "-0.1861 ± 0.0003"}, {"sequence": "CCCGCCCG", "PBM 8-mer E-score": "0.16 ± 0.065"}, {"sequence": "AGCATACG", "PBM 8-mer E-score": "0.02 ± 0.039"}, {"sequence": "AGTGAATA", "PBM 8-mer E-score": "-0.07056 ± 0.00064"}, {"sequence": "CCACACTA", "PBM 8-mer E-score": "0.261 ± 0.026"}, {"sequence": "GTGTATAA", "PBM 8-mer E-score": "0.103 ± 0.024"}, {"sequence": "CGTTGTGA", "PBM 8-mer E-score": "-0.116 ± 0.13"}, {"sequence": "GTACACTA", "PBM 8-mer E-score": "-0.172 ± 0.087"}, {"sequence": "GGCGTCAC", "PBM 8-mer E-score": "0.0505 ± 0.091"}, {"sequence": "CGCGTGCC", "PBM 8-mer E-score": "0.0851 ± 0.061"}, {"sequence": "AATCATGG", "PBM 8-mer E-score": "0.129 ± 0.0058"}, {"sequence": "GCACGTCC", "PBM 8-mer E-score": "-0.107 ± 0.035"}, {"sequence": "CTAGTAAA", "PBM 8-mer E-score": "0.12 ± 0.047"}, {"sequence": "GCTGATTA", "PBM 8-mer E-score": "0.273 ± 0.011"}, {"sequence": "CCCTTCAC", "PBM 8-mer E-score": "0.0356 ± 0.018"}, {"sequence": "ATTGCATC", "PBM 8-mer E-score": "0.134 ± 0.014"}, {"sequence": "GACAATAA", "PBM 8-mer E-score": "0.188 ± 0.0055"}, {"sequence": "CTTATGCA", "PBM 8-mer E-score": "0.0234 ± 0.047"}, {"sequence": "GCAAATAC", "PBM 8-mer E-score": "0.0657 ± 0.013"}, {"sequence": "TGATAAAA", "PBM 8-mer E-score": "0.145 ± 0.017"}, {"sequence": "AGACTCAA", "PBM 8-mer E-score": "-0.111 ± 0.022"}, {"sequence": "ATGTATCC", "PBM 8-mer E-score": "-0.111 ± 0.0078"}, {"sequence": "CAATGTGA", "PBM 8-mer E-score": "0.146 ± 0.013"}, {"sequence": "GTATCAGA", "PBM 8-mer E-score": "-0.0699 ± 0.043"}, {"sequence": "AAAAATCG", "PBM 8-mer E-score": "-0.00934 ± 0.012"}, {"sequence": "ACATATAC", "PBM 8-mer E-score": "0.158 ± 0.072"}, {"sequence": "CCAGCAGA", "PBM 8-mer E-score": "-0.0671 ± 0.018"}, {"sequence": "GATTCAAA", "PBM 8-mer E-score": "0.0206 ± 0.051"}, {"sequence": "ATAGCTAC", "PBM 8-mer E-score": "0.204 ± 0.0011"}, {"sequence": "AATGCGCA", "PBM 8-mer E-score": "0.229 ± 0.021"}, {"sequence": "AAATTGAA", "PBM 8-mer E-score": "0.24 ± 0.083"}, {"sequence": "GCATAGTA", "PBM 8-mer E-score": "0.273 ± 0.032"}, {"sequence": "ATAACTAA", "PBM 8-mer E-score": "0.174 ± 0.018"}, {"sequence": "CATTTATA", "PBM 8-mer E-score": "0.141 ± 0.023"}, {"sequence": "ACCTCACG", "PBM 8-mer E-score": "-0.0339 ± 0.093"}, {"sequence": "AAAATATG", "PBM 8-mer E-score": "0.114 ± 0.021"}, {"sequence": "CACGATCG", "PBM 8-mer E-score": "-0.0926 ± 0.084"}, {"sequence": "ATATATTA", "PBM 8-mer E-score": "0.264 ± 0.012"}, {"sequence": "TATTAATA", "PBM 8-mer E-score": "0.274 ± 0.1"}]}]}
